IkB sig inh – IkB Signaling | Potency, µM (series often up to 57.1 µM), for inactives: at the highest dose IkBa stabilization activation | ABC-DLBCL IkBa-CBG/CBR dual luciferase ratio, 4 h; response scale: scaled: untreated 0%, proteasome inhibitor 100% | 110,000 tested, 0.04% active | AID 445, 2006; active means well fitted curve in the direction sought with a large enough effect in the signal ratio, not every such curve was filed as active; inconclusive means small, poorly fitted or top-dose-only effect, or a change in a side signal; the % refers to the signal ratio;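 further: the direction sought is a rising ratio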
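Curves were fitted separately to fusion (green), unfused (red) and ratio luminescence, then classed by r2, magnitude and activity. Cells: OCI-Ly3, 4 h compound plus doxycycline at 37C; 10 uM MG-132 defined full response.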
Tau filament bind – qHTS Assay for Tau Filament Binding; AID 596, 2007; Potency, µM (series often up to 57.1 µM), for the others: at the top dose activity change, negative = inhibition; Microtubule-associated protein tau (Homo sapiens), P10636; 71,000 tested, 2% active; recombinant tau filaments, thioflavin S fluorescence, 15 h; filaments grown with octadecylsulfate alongside compound;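 further: on the % scale 0 is the no-effect control and ±100 the full control effect; actives lower thioflavin S fluorescence by blocking filaments or displacing dye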
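Recombinant tau protein (human, 1 uM final) plus 30 uM ODS in HEPES pH 7.4 with NaCl, DTT and thioflavine S. Compound present from the start; fluorescence at 510 nm after 15 h, 37 C.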
CRE-bla Fsk – Cell signaling CRE-BLA (Fsk stim); CHO CRE-bla reporter (cAMP response element driving beta-lactamase), forskolin EC10, beta-lactamase ratio; Potency, µM (doses to about 38.2 µM), inactives show at the top dose activity change, negative = inhibition, usual class: activators; 71,000 tested, 2.5% active; AID 662, 2007; active means well fitted activation curve with a large enough effect in the signal ratio, with a control signal flat, not every such curve was filed as active; inconclusive means small, poorly fitted or top-dose-only effect, or effect the other way, or a change in a side signal; the % refers to the signal ratio; further: % of control where 0% means no effect
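Using CellSensor CRE-bla CHO cells in Opti-MEM with 0.5% dialyzed FBS, compounds were titrated with EC10 NKH 477 for 3 h at 37 °C. CCF4 ratio (460/530 nm) gave %Activity; AC50 derived.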
15-hLO inh – qHTS Assay for Inhibitors of 15-hLO (15-human lipoxygenase); purified 15hLO-1, xylenol orange hydroperoxide absorbance; Potency, µM (titrated, usually from 57.1 µM), for inactives: at the highest dose activity change, negative = inhibition, most hits filed as inhibitors; Polyunsaturated fatty acid lipoxygenase ALOX15 (Homo sapiens), P16050; AID 887, 2007; 74,000 tested, 1.4% active; further: on the % scale 0 is the no-effect control and ±100 the full control effect; nearly all actives have a fitted effect of over 55% in size
Target sequence (P16050 whole entry, looked up): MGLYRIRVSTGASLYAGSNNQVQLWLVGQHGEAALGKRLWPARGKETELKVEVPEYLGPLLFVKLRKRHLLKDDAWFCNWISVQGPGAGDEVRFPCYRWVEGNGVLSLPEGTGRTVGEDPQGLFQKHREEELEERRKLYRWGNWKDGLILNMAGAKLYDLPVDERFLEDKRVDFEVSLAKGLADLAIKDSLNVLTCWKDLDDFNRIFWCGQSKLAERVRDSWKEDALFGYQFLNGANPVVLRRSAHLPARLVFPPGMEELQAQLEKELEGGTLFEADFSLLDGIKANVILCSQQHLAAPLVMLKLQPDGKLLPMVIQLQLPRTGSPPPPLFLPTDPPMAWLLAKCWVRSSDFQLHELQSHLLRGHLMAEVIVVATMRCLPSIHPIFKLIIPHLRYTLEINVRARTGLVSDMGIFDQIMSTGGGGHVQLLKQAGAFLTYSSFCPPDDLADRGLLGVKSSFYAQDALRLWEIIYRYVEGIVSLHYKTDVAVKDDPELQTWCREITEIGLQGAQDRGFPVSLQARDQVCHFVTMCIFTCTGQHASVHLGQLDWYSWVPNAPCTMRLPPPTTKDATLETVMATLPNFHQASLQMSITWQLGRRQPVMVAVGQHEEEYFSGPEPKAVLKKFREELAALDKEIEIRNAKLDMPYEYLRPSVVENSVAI
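Purified human 15hLO-1 (40 nM) in 25 mM Hepes pH 7.5, 0.01% Triton X-100, preincubated 15 min RT with compound, then 50 uM arachidonic acid for 6 min. Hydroperoxide read by ferrous/xylenol orange, 30 min; 573/405 nm absorbance ratio gave progress.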
Hsp90 Hop PPI – qHTS Assay for Disrupters of an Hsp90 Co-Chaperone Interaction | Hsp90 C-terminal peptide / TPR2A (Hop) interaction, human | AlphaScreen TPR2A-His6 binding biotin-Hsp90 C-terminal peptide | Potency, µM (top dose mostly 57 µM), inactives show at the top dose activity change, negative = inhibition | 71,000 tested, 0.44% active; active means well fitted curve in either direction with a large enough effect; inconclusive means small, poorly fitted or top-dose-only effect, or another doubt; further: on the % scale 0 is the no-effect control and ±100 the full control effect
* hit, by the source's call; ? = inconclusive; / = no result shown; [ ] = another dose, or the depositor's remark. Hits are enriched below; roughly 3.6% of the tested compounds scored in any of these assays. Unless noted, the call rests on the fitted dose curve; in most records, active means well fitted curve in the direction sought with a large enough effect; inconclusive means small, poorly fitted or top-dose-only effect, or another doubt; inactive means no such curve, though single readings can be large; an effect the other way counts as inactive or inconclusive. Potency means the concentration at half of the fitted maximal effect.

SMILES	IkB sig inh	Tau filament bind	CRE-bla Fsk	15-hLO inh	Hsp90 Hop PPI
Cc1nn(-c2ccc(F)cc2)c2sc(C(=O)N3CCCCCC3)cc12	-1.1%	7.9%	1µM*	-2.6%	?
CCc1ccc(NC(=O)Cn2c(=O)n(Cc3ccco3)c(=O)c3cccnc32)cc1	-2.1%	/	/	/	/
COc1ccccc1-c1nc(C#N)c(NCc2ccc(F)cc2)o1	-0.8%	-3.3%	12.6µM*	-11.9%	-20.5%
CCCCCn1c(=NC(=O)c2ccco2)c(C(=O)OCC)cc2c(=O)n3ccccc3nc21	10.5%	5.01µM*	10µM*	-8.3%	-6.5%
Cn1c(C(=O)NCCC2=CCCCC2)cc2c(=O)n3ccccc3nc21	-0.2%	-27.7%	1.58µM*	3.7%	2.5%
CNC(=O)c1c(NC(=O)c2nc3ccccc3s2)sc2c1CCC2	?	0.631µM*	-4.6%	-1.1%	-0.4%
N#Cc1cc2c(nc1SCc1ccccc1)CCCC2=O	-0.3%	-0.7%	?	-14.6%	22.2%
N#Cc1c(/N=C/c2cccs2)sc2c1CCC2	4.0%	15.8µM*	-13.1%	-17.2%	-8.6%
c1ccc(-c2onc3cc4c(cc23)OCCO4)cc1	?	18.0%	13.3%	12.6µM*	2.0%
CCOC(=O)c1ccc(NC(=O)CC(C)n2nc(C)cc2C)cc1 (stereo unspecified)	-2.5%	/	/	/	/
c1ccc(-c2cc(-c3nn4c(-c5ccco5)nnc4s3)c3ccccc3n2)cc1	?	0.631µM*	?	3.8%	-11.9%
O=C(Nc1ccc2nc(-c3cccs3)c(-c3cccs3)nc2c1)N1CCOCC1	?	227.4%	10µM*	-17.3%	14.0%
CN(Cc1ccco1)c1nc(-c2ccoc2)nc2ccccc12	4.3%[11.4 µM]	-10.7%	?	12.6µM*	-8.1%
COc1ccc(C2c3c(oc4ccc(Cl)cc4c3=O)C(=O)N2CCCN(C)C)cc1OC (stereo unspecified)	-0.5%	/	/	/	/
O=C1C(Cl)=C(Nc2ccc(S(=O)(=O)Nc3ccccn3)cc2)C(=O)c2ccccc21	6.31µM*	-11.9%[11.4 µM]	-4.2%[7.6 µM]	?	-7.6%[11 µM]
Cc1ccc(C2CC(=O)N3CN(c4ccc(Br)cc4)CSC3=C2C#N)o1 (stereo unspecified)	8.3%	?	?	2.51µM*	-8.6%
CCN(CC)CCNC(=O)c1cc2c(-c3cccc(OC)c3)nn(C)c2s1	1.6%	/	/	/	/
CN(C)C(=O)c1ccc(-c2cc(-n3ccnc3)ncn2)cc1	-2.3%[11.4 µM]	-7.9%	0.7%	25.1µM*	-5.7%
Cc1ccc2c(c1)c1c(c(=O)n(Cc3ccccc3)c(=O)n1Cc1cccc(F)c1)n2C	1.0%	/	/	/	/
CCC1CCCCN1C(=O)Cn1c(=O)oc2cc(S(=O)(=O)N3CCCCC3)ccc21 (stereo unspecified)	0.7%	/	/	/	/
CCN1c2ccccc2NC2N=C(OC)C(c3ccccc3)C21 (stereo unspecified)	?	31.6µM*	?	25.1µM*	-20.0%
CCOC(=O)c1sc2nc(N3CCOCC3)c3c(c2c1N)CCN(C)C3	1.9%	7.94µM*	9.3%	-18.1%	-3.2%
COc1ccc(C(=O)NCc2cn3cccc(C)c3n2)cc1OC	4.3%	1.4%	?	4.4%	-0.8%
Cc1cc(C)nc(NS(=O)(=O)c2ccc(Br)cc2)n1	5.1%	-17.6%	-6.3%	1.7%	-4.4%
O=C(Cn1c(=O)n(CCCS(=O)(=O)C2CCCCC2)c(=O)c2ccccc21)Nc1ccccc1C(F)(F)F	-2.0%	/	/	/	/
SMILES	IkB sig inh	Tau filament bind	CRE-bla Fsk	15-hLO inh	Hsp90 Hop PPI
O=C1[C@@H]2[C@H]3[C@H](O)[C@H](O)C/C(=N/OCc4ccccc4)[C@H]3CC[C@H]2C(=O)N1c1ccc(F)cc1F	/	/	/	4.5%[11.4 µM]	/
COc1ccc(CCNc2nc(-c3ccco3)cc(C(F)(F)F)n2)cc1OC	5.6%	16.0%	?	-23.5%	9.9%
Cc1c(C(=O)NCC2CCCO2)sc2nc(-c3ccc(F)cc3)cn12 (stereo unspecified)	3.1%	32.9%	12.6µM*	-10.3%	-1.0%
CC(=O)Nc1nc(-c2ccc(Cl)cc2)nc(C)c1C(C)=O	1.1%	-10.2%[11.4 µM]	?	-1.0%[11.4 µM]	-9.1%[11 µM]
CC(=O)N1CCc2cc(Br)cc(S(=O)(=O)N3CCN(c4cccc(C(F)(F)F)c4)CC3)c21	0.4%	/	/	/	/
Cc1ccc(-c2nnc3ccc(SC(C)C(=O)O)nn23)cc1 (stereo unspecified)	-2.3%	-17.3%	4.3%	10µM*	-0.2%
COC(=O)CSCc1nc2ccccc2[nH]c1=O	-1.1%	-7.3%	-26.9%	12.6µM*	?
O=C(NC1CCCC1)c1cnn2c(C(F)(F)F)cc(-c3ccco3)nc12	-0.9%	?	?	?	-5.0%
Cn1c(Sc2ccc(-c3cccnc3)n2C)ccc1-c1cccnc1	?	3.8%[11.4 µM]	-5.4%[7.6 µM]	1.2%[11.4 µM]	-5.4%[11 µM]
Fc1ccc(Nc2nc(-c3cccnc3)nc3ccccc23)cc1	-6.0%[11.4 µM]	6.0%	10µM*	-5.6%	3.8%
C(#CC1C=CC2OC(c3ccccc3)OCC2O1)c1ccccc1 (stereo unspecified)	/	/	/	3.5%[11.4 µM]	/
O=C(c1ccc2ccccc2c1)N1CCN(c2ccc(O)cc2)CC1	1.1%	-1.9%	-16.2%	3.16µM*	?
CCCn1c(-c2ccc(F)cc2)nc2c(N3CCN(Cc4nc(OC)cc(OC)n4)CC3)nc(C)nc21	/	35.7%	7.6%	-3.4%	-7.1%
CCC1=C/C(=C/N(C)c2ccccc2)C(=O)S1	6.4%	73.5%	4.8%	25.1µM*	-15.0%
O=C(NCc1cccnc1)c1nn(-c2ccccc2F)nc1CO	1.2%	/	/	/	/
O=C(CN1CCCC1)NCC12CC3CC(CC(C3)C1)C2	-0.8%	31.6µM*	14.3%	7.4%	-8.7%
CC(Sc1ccc2nnc(-c3ccc(F)cc3)n2n1)C(=O)O (stereo unspecified)	2.4%	8.9%	-1.0%	-0.6%	-5.5%
COc1ccc(C2CC(C(F)(F)F)n3ncc(C(=O)NCc4cccnc4)c3N2)cc1OC (stereo unspecified)	-3.7%	-7.1%	12.6µM*	4.9%	2.6%
O=C(CSc1nc2ccccc2s1)N1CCN(C(=O)c2ccco2)CC1	1.0%	16.4%	-7.7%	-7.6%	0.1%
CCN(Cc1ccccc1)C(=O)CCCOc1ccccc1	0.2%	-29.0%[11.4 µM]	?	3.98µM*	?
CCCCSc1nnc(-c2cc(Br)ccc2N)c(=O)[nH]1	?	20µM*	7.5%	-14.5%	0.9%
CC(C)(C)Nc1nc(SCc2ccccc2)nc(N2CCOCC2)n1	0.8%	-9.5%	2.51µM*	-6.5%	23.6%
O=c1c2c3nc4ccccc4nc3n(-c3cccc(F)c3)c2ncn1Cc1ccc2c(c1)OCO2	1.4%	3.16µM*	?	-5.0%	-3.0%
O=C(Nc1ccc(Nc2ccccc2)cc1)c1ccc(Br)o1	?	15.8µM*	-1.2%	-27.1%	-16.9%
